# Experimental data reported in PubChem BioAssay (NCI).
# Compounds without any hit were thinned out: in the full panel of roughly 83,000, 20% have a hit.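 Plates (96-well) were seeded with cells, treated with compound at one concentration, and incubated for 48 hours before percent growth was determined.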 A number with no mark means an inactive call. Active and inactive are the calls of the source. Rule for the calls: active = growth percent below 10; inactive = the rest.
# Tested on: NCI-H23 lung
# Assay: NCI-60 one-dose screen, 48 h (100 = growth as untreated, 0 = no growth, -100 = all killed)
# Details: 10 µM unless noted
row,Compound,growth
1,COc1cc(C=O)ccc1OC1OC(COC(C)=O)C(OC(C)=O)C(OC(C)=O)C1OC(C)=O (centres undefined),102%
2,CC1=CCC(OC(=O)C(C)(O)CCC(O)(C(=O)OC2(C)C=CC(O)(C(C)C)CC2)C(C)C)(C(C)C)CC1 (centres undefined),108%
3,CC(=O)Nc1cccc(-c2ccc3c(c2)NC(=O)/C3=C\c2ccc[nH]2)c1,27.8%
4,CC(C)(C)c1ccc(NS(=O)(=O)c2ccc3nc(NC(=O)c4cnccn4)[nH]c3c2)cc1,52%
5,CC(C)(C)c1cc(/C=N/NC(=O)c2ccccc2NC(=O)c2cccs2)c(O)c(C(C)(C)C)c1,48.6%
6,C#CCNC(=O)[C@H](Cc1ccccc1)NC(=O)[C@]12CC[C@@H](C(=C)C)[C@@H]1[C@H]1CC[C@@H]3[C@@]4(C)CCC(=O)C(C)(C)[C@@H]4CC[C@@]3(C)[C@]1(C)CC2,70.6%
7,CCCCCCNC(=O)Oc1ccc(/C(=C(\C)c2ccccc2)c2ccc(OCCCN(C)C)cc2)cc1,82.8%
8,CC(=O)Nc1ccc(-c2ccc3c(c2)NC(=O)/C3=C\c2ccc[nH]2)cc1,52.5%
9,CCCCOc1ccc(/C=N/Nc2cc(C)nc3ccc(Br)cc23)cc1,74.9%
10,COc1cc(/C(C)=C(\c2ccc(Cl)cc2)c2ccc(OCCN(C)C)cc2)ccc1F,76.5%
11,O=C(/C=C/c1ccc(Cl)cc1)c1ccc(NC(=O)N2CCN(c3cc4c(cc3F)c(=O)c(C(=O)O)cn4C3CC3)CC2)cc1,87.4%
12,O=C(c1nc2ccccc2[nH]1)C1C(c2ccc(Cl)cc2)C2CC3CCCC[C@H]3N2[C@@]12C(=O)Nc1cc(Cl)ccc12 (some centres undefined),58.6%
13,O=C(NCCNc1nccc(-c2c(-c3cccc(F)c3)nc3sccn23)n1)c1ccc(Cl)cc1,73.5%
14,O=C(CCN1CCCC1)Nc1ccc2c(NCCCc3ccccc3)c3ccccc3nc2c1,14.8%
15,N#CC1=C(/N=C/c2ccccc2)Oc2c(ccc3ccccc23)C1c1ccc([N+](=O)[O-])cc1 (centres undefined),80.2%
16,Brc1ccc(Nc2csc(-c3ccccn3)n2)cc1,87.7%
17,COc1cc(/C(C)=C(\c2ccc(Cl)cc2)c2ccc(OCCN3CCCC3)cc2)ccc1F,67.4%

row,Compound,growth
1,CC(=O)N1c2ccccc2NC2=C(C(=O)NC2(C)C)C1c1ccco1 (centres undefined),91.2%
2,CCOC(=O)CSc1nc2ccccc2c(=O)n1Cc1ccc(S(N)(=O)=O)cc1,98%
3,CCCCOc1ccc(/C(C)=N/Nc2cc(C)nc3ccc(Br)cc23)cc1,90.7%
4,COc1cc2c(c(O)c1Cl)C(=O)c1c(O)cc(C[C@H](C)O)cc1[C@H]2[C@H]1c2cc(C[C@H](C)O)cc(O)c2C(=O)c2c1cc(OC)c(Cl)c2O,9.36% (active)
5,O=C(c1ccccc1)N1N=C(c2ccc(-n3ccc(C(F)(F)F)n3)c(F)c2)CC1c1ccc[nH]1 (centres undefined),104%
6,O=C(Nc1ccc(-c2ccc3c(c2)NC(=O)/C3=C\c2ccc[nH]2)cc1)NC1CC1,55.1%
7,O=c1ccc(-c2nc(N3CCOCC3)c3ccccc3n2)c[nH]1,93.9%
8,COc1cc(/C=C\C(=O)O)ccc1OCc1ccccc1,100%
9,COc1ccc(C(C)=O)c(OC)c1,105%
10,NC1=NN=C(N)C1=Cc1cc2ccccc2n2nnnc12,99%
11,C=C1C(=O)O[C@H]2[C@H]1CC/C(CNC(=O)/C=C/c1cccc(OC)c1)=C\CC[C@@]1(C)O[C@@H]21,64.4%
12,CNC(=O)c1cc(Cn2nc(C)c(NC(=O)Nc3ccc(Cl)c(C(F)(F)F)c3)c2C)ccn1,97.8%
13,Cc1ccc(/C=N/NC(=O)CSc2nc3ccccc3c(=O)n2Cc2ccc(S(N)(=O)=O)cc2)cc1,91.5%
14,O=C(Cc1ccc(/C=C/C(=O)c2ncc[nH]2)cc1)Nc1ccc(Cl)cc1,28.6%
15,CCCOC(=O)N[C@H]1CCc2c(Cl)c(OC)c(OC)c(OC)c2-c2ccc(SC)c(=O)cc21,26.8%
16,O=S(=O)(NCCCNc1nccc(-c2c(-c3cccc(O)c3)nc3occn23)n1)c1ccc(Cl)cc1,94.6%
17,COc1cc2c(=O)n(CCN(C)C)c3c4cc5c(cc4ccc3c2cc1OC)OCO5,-20.7% (active)
